Assay results taken from PubChem BioAssay (NCI).
The panel holds about 83,000 compounds, 20% with a hit somewhere; the sample as a whole holds those more often.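 How to read the values: 0–100, growth inhibition (40 = 60% inhibited); 0, no net growth; -100 to 0, cell death (-40 = 40% of starting cells died; -100 = all dead).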 The source made the active and inactive calls.

Test system: COLO 205 colon
Experiment: NCI-60 one-dose screen, 48 h (100 = growth as untreated, 0 = no growth, -100 = all killed)
Conditions: 10 µM unless noted
Procedure: Cells are grown in 96 well plates and exposed to the test compound for 48 hours. Compounds are tested at a single concentration, which is 10^-5 M for most compounds. The reported endpoint is percent growth (GI% or GIPRCNT), where numbers from 0 - 100% represent growth inhibition, and numbers from -100% - 0 represent cell death. For example, a value of 40 represents 60% growth inhibition. A value of 0 means no net growth occurred over the course of the experiment. A value of -40 indicates 40% of cells at the beginning of the experiment died by the end of the experiment. A value of -100 means all cells are dead at the end of the experiment.
NCI-60 Human Tumor Cell Lines Screen was performed using the standard one-dose NCI protocol, which is described in more detail at https://dtp.cancer.gov/discovery_development/nci-60/default.htm.
Compounds with GIPRCNT values below 10 were considered active. Activity score was based on GIPRCNT using the following formula: […]
Score is 0 for GIPRCNT values of 100 or above, 50 for GIPRCNT values of 0, and 100 for GIPRCNT values of -100.

Question: With `NS(=O)(=O)c1ccc(-n2cc(CC=O)nn2)cc1` as the compound, how does the growth read?
Answer: 121% (inactive)

Question: With `NS(=O)(=O)c1ccc(Nc2nc(N/N=C/c3ccc(F)cc3)nc(Nc3ccccc3)n2)cc1` as the compound, how does the growth read?
Answer: 20.9% (inactive)

Question: With `O=C(Nc1cccc(-c2nc(-c3ccc(NC(=O)c4cccs4)cc3Cl)no2)c1)Nc1ccc(NC(=O)C2CC2)c(C(F)(F)F)c1` as the compound, how does the growth read?
Answer: -51.7% (active)

Question: How did the growth turn out when `CC(C)c1nn(-c2ccccc2)c(N2CCCCC2)c1/C=N/NC(N)=S` was run?
Answer: 97% (inactive)

Question: For `COc1ccc2c(ccn2C(=O)N2c3ccccc3Sc3ccccc32)c1`, which growth is on record?
Answer: -33.3% (active)

Question: With `COc1ccc([C@@H]2[C@@H](O)C(=O)N2c2cc(OC)c(OC)c(OC)c2)cc1` as the compound, how does the growth read?
Answer: -78.7% (active)

Question: For `Cc1cc(O)c(=O)cc2c1C[C@H]1CC(C)(C)/C=C/C[C@]3(C)Oc4cc(=O)c(O)cc(C)c4C[C@H]3C[C@H](O)[C@@]1(C)O2`, which growth is on record?
Answer: -10.3% (active)

Question: Which growth does the source give for `N#C/C(=C\c1ccc2ccccc2c1)C(=O)Nc1sc2c(c1C#N)CCC2` here?
Answer: 115% (inactive)

Question: How did the growth turn out when `O=C(/C=C1\C=CN(CCCCF)c2ccccc21)n1ccc2ccccc21` was run?
Answer: 96.6% (inactive)

Question: With `COc1ccc(-c2nc3cc(Cl)c(Cl)cc3n2CC(=O)N=Nc2c(O)[nH]c3ccc(Cl)cc23)cc1` as the compound, how does the growth read?
Answer: -3.46% (active)

Question: `CCN1C(=O)N(CC)C2SC(N/N=C/c3ccccc3F)=NC21` (stereo not given) was tested. Which growth did it give?
Answer: -47.6% (active)

Question: How did the growth turn out when `COc1ccc(C(=O)n2cc(C=O)c3ccccc32)cc1` was run?
Answer: 114% (inactive)

Question: How did the growth turn out when `COc1cnc2c(c1)C(=O)c1c-2n(CCCn2ccnc2)c(=O)c2cc(OC)c(OC)cc12` was run?
Answer: -85.2% (active)

Question: `COc1ccc(CN2C(=O)/C(=C/c3nc(CO)cs3)SC2=S)cc1` was tested. Which growth did it give?
Answer: 118% (inactive)

Question: Which growth does the source give for `COc1ccc(NS(=O)(=O)c2ccc(-c3cnc(C4CC4)o3)cc2)cc1Cl` here?
Answer: 12.4% (inactive)

Question: With `O=C(CCCCCCN1CC(=O)N2[C@@H](c3ccccc3)c3[nH]c4ccccc4c3C[C@H]2C1=O)NO` as the compound, how does the growth read?
Answer: 58.8% (inactive)

Question: How did the growth turn out when `Cc1ccc(Cc2cnc(NC(=O)/C(C#N)=C/c3ccc(-c4ccc(Cl)cc4)o3)s2)cc1` was run?
Answer: 93.8% (inactive)

Question: For `CC(=O)Nc1cccc(-n2cnc3cc(-c4ccc(O)cc4)ccc32)c1`, which growth is on record?
Answer: 66.3% (inactive)

Question: Which growth does the source give for `C=C1C(=O)O[C@@H]2C[C@@H](C)/C=C\C(=O)[C@](C)(OC(C)=O)C[C@H](OC(=O)/C(C)=C\C)[C@@H]12` here?
Answer: -78.3% (active)

Question: Which growth does the source give for `COc1cc2cc(Oc3ccc(NC(=O)c4cccc(C(F)(F)F)c4)cc3)c(C)nc2cc1OCCN(C)C` here?
Answer: 95.8% (inactive)

Question: `CCN1CCN(c2cc(C(=O)Nc3nc4ccc(Oc5ccnc(C(=O)NC)c5)cc4s3)cc(C(F)(F)F)c2)CC1` was tested. Which growth did it give?
Answer: 59.9% (inactive)

Question: With `CS(=O)(=O)c1ccc(-c2nn(-c3ccccc3)cc2/C=C/C(=O)c2ccc(Br)cc2)cc1` as the compound, how does the growth read?
Answer: 113% (inactive)

Question: Which growth does the source give for `Clc1ccc(-c2nc3ccc(/C(=N\N=C\c4ccccc4)c4ccccc4)cc3[nH]2)cc1` here?
Answer: 73.1% (inactive)

Question: How did the growth turn out when `COC(=O)[C@@]1(C)CC[C@]2(C)CC[C@]3(C)C(=CC(=O)[C@@H]4[C@@]5(C)Cc6c(n(CC#CCN7CCN(C)CC7)c7ccccc67)C(C)(C)[C@@H]5CC[C@]43C)[C@@H]2C1` was run?
Answer: 94.2% (inactive)

Question: For `O=[N+]([O-])c1ccc(-c2nnc(SCc3ccc(O)c4ncccc34)n2-c2ccccc2)cc1`, which growth is on record?
Answer: 110% (inactive)

Question: For `Nc1ccc(-c2nnc(SCc3ccc(O)c4ncccc34)o2)cc1`, which growth is on record?
Answer: 1.77% (active)

Question: Which growth does the source give for `NNC(=O)c1sc2nc(-c3cnccn3)cc(-c3cccs3)c2c1N` here?
Answer: 102% (inactive)

Question: For `C#CCOc1ccc(C(Nc2ccc(Cl)cc2)c2nnnn2C2CCCCC2)cc1` (stereo not given), which growth is on record?
Answer: 97.9% (inactive)

Question: For `C#C[C@]1(O)CC[C@H]2[C@@H]3CC=C4c5sc(-c6ccccn6)nc5CC[C@]4(C)[C@H]3CC[C@@]21C`, which growth is on record?
Answer: 90.9% (inactive)

Question: For `CC(c1ccccc1)N1C(=O)/C(=C/c2csc(C#N)n2)SC1=S` (stereo not given), which growth is on record?
Answer: 91.8% (inactive)

Question: With `O=C1Nc2ccc(Br)cc2/C1=N\c1nnc(-c2ccc(Cl)cc2)o1` as the compound, how does the growth read?
Answer: 83.3% (inactive)

Question: Which growth does the source give for `CC(C)(C)n1nnnc1C(Nc1nccs1)c1cc2cccc3ccc4cccc1c4c32` (stereo not given) here?
Answer: 104% (inactive)

Question: Which growth does the source give for `Cn1cc(-c2nn3cc(-c4cccnc4)nc3s2)c2ccccc21` here?
Answer: -2.12% (active)

Question: With `COc1ccc(OC)c([C@H]2c3[nH]c4ccccc4c3C[C@H]3C(=O)N(CCCCCCC(=O)NO)CC(=O)N23)c1` as the compound, how does the growth read?
Answer: 86.4% (inactive)

Question: `Cc1cc2nc(C(Cl)Cl)nc(-c3ccco3)n2n1` was tested. Which growth did it give?
Answer: 25.8% (inactive)

Question: `C/C(=C(/c1ccc(O)cc1)c1ccc(OCCN2CCCCCC2)cc1)c1ccccc1` was tested. Which growth did it give?
Answer: -86.5% (active)

Question: With `O=C(Nc1cccc(-c2nc(-c3ccc(NC(=O)c4cccnc4)cc3Cl)no2)c1)Nc1ccc(NC(=O)C2CC2)c(C(F)(F)F)c1` as the compound, how does the growth read?
Answer: -55.3% (active)

Question: With `CN1CCN(Cc2ccc(NC(=O)c3cncc(C#Cc4cnc5ccc(O[C@H]6CCOC6)nn45)c3)cc2C(F)(F)F)CC1` as the compound, how does the growth read?
Answer: -89.1% (active)

Question: With `COc1ccc(-c2no[n+]([O-])c2Nc2ccccc2Br)cc1` as the compound, how does the growth read?
Answer: 107% (inactive)

Question: For `N/C(=N\OC(=O)CSc1nc2ccccc2s1)c1ccc2ccccc2c1`, which growth is on record?
Answer: 107% (inactive)
